{"source": "the supplement of paper PMC12340641", "data": [{"target": "IKZF1 (dCK*-IKZF1 fusion in HEK293FT) (UniProt Q13422)", "sequence (Q13422 whole entry, looked up, the tested form may be a part)": "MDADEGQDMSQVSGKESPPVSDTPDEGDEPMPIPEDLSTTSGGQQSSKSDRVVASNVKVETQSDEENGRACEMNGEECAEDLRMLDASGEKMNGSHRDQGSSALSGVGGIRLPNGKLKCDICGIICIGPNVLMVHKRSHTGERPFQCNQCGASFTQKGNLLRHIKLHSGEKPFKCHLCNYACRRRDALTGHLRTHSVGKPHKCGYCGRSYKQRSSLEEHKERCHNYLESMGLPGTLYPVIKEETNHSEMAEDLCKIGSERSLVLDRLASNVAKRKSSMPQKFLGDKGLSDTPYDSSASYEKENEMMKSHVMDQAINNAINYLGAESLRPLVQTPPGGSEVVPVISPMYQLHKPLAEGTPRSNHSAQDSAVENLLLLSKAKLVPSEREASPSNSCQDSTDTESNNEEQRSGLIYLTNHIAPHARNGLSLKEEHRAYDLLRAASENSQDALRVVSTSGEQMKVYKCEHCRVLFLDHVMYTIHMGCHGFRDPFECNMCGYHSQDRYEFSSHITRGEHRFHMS", "assay": "inhibition of IKZF1 HTRF signal (DMSO = 0%, pomalidomide 10 uM = 100%); higher = lower IKZF1 protein level", "conditions": "compound concentration: 5 uM, overnight (~20 h)", "outline": "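Compound was tested at 5 μM in single wells on HEK293FT cells (2000/well, 384-well) stably carrying an IKZF1 fusion, overnight at 37 °C. Total IKZF1 was measured in lysates with a commercial HTRF antibody kit as the background-subtracted 665/620 nm time-resolved FRET ratio. The reported figure is percent inhibition of IKZF1 signal, scaled per plate between vehicle and a reference degrader. The vehicle anchor was 0% and the degrader anchor 100%.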", "units": {"inhibition of IKZF1 HTRF signal": "%"}, "values": [{"smiles": "CCCCCCC[n+]1ccc(-c2cc[n+](CCCCCCC)cc2)cc1", "inhibition of IKZF1 HTRF signal": -27.9}, {"smiles": "COc1cc2cc(c1Cl)N(C)C(=O)C[C@H](OC(=O)C(C)C)[C@]1(C)O[C@H]1[C@H](C)[C@@H]1C[C@@](O)(NC(=O)O1)[C@H](OC)/C=C/C=C(\\C)C2", "note": "[Ansamitocin P-3]", "inhibition of IKZF1 HTRF signal": -18.7}, {"smiles": "COC(=O)[C@@]12OC[C@]34[C@H]([C@@H](O)[C@@H]1O)[C@@]1(C)CC(=O)C(O)=C(C)[C@@H]1C[C@H]3OC(=O)[C@H](OC(=O)/C=C(\\C)C(C)C)[C@@H]24", "note": "[Bruceantin]", "inhibition of IKZF1 HTRF signal": 43.7}, {"smiles": "O=c1[nH]c2ccccc2n1CCCN1CCC(n2c(=O)[nH]c3cc(Cl)ccc32)CC1", "inhibition of IKZF1 HTRF signal": 4.83}, {"smiles": "CO[C@H]1[C@H](O)[C@H](O[C@H]2CC[C@@]3(C=O)[C@H](CC[C@@H]4[C@@H]3CC[C@]3(C)[C@@H](C5=CC(=O)OC5)CC[C@]43O)C2)O[C@@H](C)[C@@H]1O", "note": "[Peruvoside]", "inhibition of IKZF1 HTRF signal": 94.1}, {"smiles": "O=[N+]([O-])c1cc(O)c(O)c([N+](=O)[O-])c1", "inhibition of IKZF1 HTRF signal": -33.8}, {"smiles": "CCCCCCCCCCC(=O)O[C@H]1CC[C@H]2[C@@H]3CCC4=CC(=O)CC[C@]4(C)[C@H]3CC[C@]12C", "note": "[Testosterone (undecanoate)]", "inhibition of IKZF1 HTRF signal": -31.5}, {"smiles": "CC(C)[C@]12O[C@H]1[C@@H]1O[C@]13[C@]1(O[C@H]1C[C@H]1C4=C(CC[C@@]13C)C(=O)OC4)[C@@H]2O", "note": "[Triptolide]", "inhibition of IKZF1 HTRF signal": 29.6}, {"smiles": "CO[C@@]12C(=COC(N)=O)c3c(O)c(N)c(C)c(O)c3N1C[C@@H]1N[C@@H]12", "note": "[Mitomycin C]", "inhibition of IKZF1 HTRF signal": 15.8}, {"smiles": "CO[C@H]1C[C@H](O[C@H]2CC[C@@]3(C)[C@H](CC[C@@H]4[C@@H]3CC[C@]3(C)[C@@H](C5=CC(=O)OC5)[C@@H](OC(C)=O)C[C@]43O)C2)O[C@@H](C)[C@@H]1O", "note": "[Oleandrin]", "inhibition of IKZF1 HTRF signal": 45.9}, {"smiles": "CC(C)C[C@H](NC(=O)[C@@H](O)[C@H](N)Cc1ccccc1)C(=O)NCCOCCOCCOCC(=O)O[C@H]1CC[C@H]2[C@@H]3CC[C@H]4CC(=O)CC[C@]4(C)[C@H]3CC[C@]12C.O=C(O)C(F)(F)F", "note": "[PROTAC AR Degrader-4 (TFA)]", "inhibition of IKZF1 HTRF signal": 16.9}, {"smiles": "COc1cc([C@@H]2c3cc4c(cc3[C@H](O)[C@H]3COC(=O)[C@H]23)OCO4)cc(OC)c1OC", "inhibition of IKZF1 HTRF signal": 50}, {"smiles": "C[C@]12CC[C@H](O)C[C@H]1CC[C@@H]1[C@@H]2CC[C@]2(C)[C@@H](C3=CC(=O)OC3)CC[C@]12O", "note": "[digitoxigenin]", "inhibition of IKZF1 HTRF signal": 40.7}, {"smiles": "CCCCCCCCCCCCCCCC[n+]1ccccc1", "inhibition of IKZF1 HTRF signal": -19.4}, {"smiles": "C[C@H]1CCC/C=C/C2C[C@H](O)C[C@H]2[C@H](O)/C=C/C(=O)O1", "note": "(stereo partly drawn) [brefeldin-a]", "inhibition of IKZF1 HTRF signal": 2.49}, {"smiles": "c1ccc2c(c1)Sc1ccccc1N2CC1CN2CCC1CC2", "note": "(stereo not drawn) [levomequitazine]", "inhibition of IKZF1 HTRF signal": 10.6}, {"smiles": "CCC(C)[C@H]1O[C@]2(C=C[C@@H]1C)C[C@@H]1C[C@@H](C/C=C(\\C)[C@@H](OC3C[C@H](OC)C(O[C@H]4C[C@H](OC)[C@@H](O)[C@H](C)O4)[C@H](C)O3)[C@@H](C)/C=C/C=C3\\CO[C@@H]4[C@H](O)C(C)=C[C@@H](C(=O)O1)[C@]34O)O2", "note": "(stereo partly drawn) [ABAMECTIN (avermectin B1a shown)]", "inhibition of IKZF1 HTRF signal": -61.7}, {"smiles": "O=C1c2ccccc2C(=O)c2ccccc21", "note": "[anthraquinone]", "inhibition of IKZF1 HTRF signal": -34.9}, {"smiles": "O=c1c2ccccc2[se]n1-c1ccccc1", "inhibition of IKZF1 HTRF signal": -37.8}, {"smiles": "C(=C\\c1ccccc1)/CN1CCN(CCOC(c2ccccc2)c2ccccc2)CC1", "inhibition of IKZF1 HTRF signal": -32.9}, {"smiles": "C=C1[C@@H](C)[C@H]2[C@H](Cc3ccccc3)NC(=O)[C@]23OC(=O)/C=C/[C@H](O)CCC[C@@H](C)C/C=C/[C@H]3[C@@H]1O", "note": "[Cytochalasin B]", "inhibition of IKZF1 HTRF signal": 32.2}, {"smiles": "ClC(C=C3)=C(Cl)C=[C@@]3[C@H]2C1=CC=CC=C1[C@H](NC)C2", "note": "[indatraline]", "inhibition of IKZF1 HTRF signal": 28.4}, {"smiles": "NCC1(CC(=O)O)CCCCC1", "inhibition of IKZF1 HTRF signal": -1.54}, {"smiles": "CCCCC1(C2CCCC2)Cc2cc(OCCCC(=O)O)c(Cl)c(Cl)c2C1=O", "note": "(stereo not drawn)", "inhibition of IKZF1 HTRF signal": -38.8}, {"smiles": "O=C(CCCN1CCC2(CC1)C(=O)NCN2c1ccccc1)c1ccc(F)cc1", "note": "[spiperone]", "inhibition of IKZF1 HTRF signal": -3.55}, {"smiles": "Oc1c(I)cc(I)cc1I", "inhibition of IKZF1 HTRF signal": 11}, {"smiles": "COC[C@H]1OC(=O)c2coc3c2[C@@]1(C)C1=C(C3=O)[C@@H]2CCC(=O)[C@@]2(C)C[C@H]1OC(C)=O", "note": "[Wortmannin]", "inhibition of IKZF1 HTRF signal": 1.66}, {"smiles": "OC1=[C@]([C@]2=C(O)C(C(C=O)=C(O)C(O)=C3C(C)C)=C3C=C2C)C(C)=CC4=C1C(C=O)=C(O)C(O)=C4C(C)C", "note": "[gossypol]", "inhibition of IKZF1 HTRF signal": -16.2}]}]}
